Compounds with a hit are over-represented: about 3.3% of the library has one in this group of screens.
Jurkat NFkB inh: inhibitors of the PMA/ionomycin-induced NF-kB reporter in Jurkat cells; inhibition, % at 4 µM; PMA/ionomycin-induced NF-kB luciferase reporter, luminescence; hit rate 0.53% among 330,000; in the data active means inhibition above about 50%
esBAF inh: inhibitors of esBAF chromatin remodeling in mouse ES cells | Bmi1-luciferase knock-in reporter, 24 h; 100% = twice the neutral-well signal | reporter increase, % at 12.5 µM | hit rate 2% among 350,000 | AID 602393; in the data active means activation above about 40%;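 further: 0% = median of the plate's neutral control wells and 100% = double that signal; a rise in the Bmi1 reporter signal indicates esBAF inhibition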
697 NFkB inh: inhibitors of the PMA/ionomycin-induced NF-kB reporter in 697 B cells | 697 B-cell NF-kB luciferase reporter, 16 h | inhibition, % at 4 µM | hit rate 0.33% among 330,000 | AID 435022; in the data active means inhibition above about 35%
Gli-Sufu antag: Gli-Sufu pathway antagonism | Sufu-KO-LIGHT fibroblasts, Gli luciferase reporter luminescence | hit rate 0.74% among 340,000 | inhibition, % at 5 µM;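 active means inhibition above about 55%, limit read from the data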;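 further: 0% = DMSO-treated cells and 100% = wells with medium but no cells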
SMARCA2 act: increases SMARCA2 function in MMTV reporter cells. activation, % at 9.1 µM. hit rate 1% among 370,000. MG213 cells, MMTV-luciferase reporter, dexamethasone, overnight; in the data active means activation above about 7.8%;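 further: 0% = vehicle wells and 100% = reference activator wells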
Jurkat NFkB conf: inhibitors of the PMA/ionomycin-induced NF-kB reporter in Jurkat cells, retest. hit rate 27% among 2,700. Jurkat NF-kB luciferase, 16 h. AID 435020. shares compounds with Jurkat NFkB inh. inhibition, % at 4 µM;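 active means inhibition reaching about 45% at 4 µM in either replicate, limit read from the data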;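 further: plate controls were PMA/ionomycin stimulated DMSO wells for no effect and unstimulated DMSO wells for full effect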
* hit, by the source's call; ? = inconclusive; · = no result shown.

SMILES	Jurkat NFkB inh	esBAF inh	697 NFkB inh	Gli-Sufu antag	SMARCA2 act	Jurkat NFkB conf
CC(=O)c1ccc(NC(=O)NC2CCCCCCC2)cc1	-150.1	68.2*	-158.9	-91.2	2.6	-71.3
COCC(=O)N(C)C[C@H]1Oc2cc(C#CC(C)C)ccc2S(=O)(=O)N([C@@H](C)CO)C[C@@H]1C	·	31.8	·	·	·	·
CO[C@@H]1CN(C)C(=O)c2ccc(NC(=O)Cc3ccccc3)cc2OC[C@H](C)N(CC2CC2)C[C@H]1C	·	-4.0	·	·	·	·
COC(=O)c1cccc(CN2C(=O)C(C)Sc3ccc(C)cc32)c1 (stereo not given)	·	16.9	·	·	-1.8	·
Cc1ccc(Nc2nc(-c3ccc(F)cc3)cs2)nc1	-175.0	76.2*	-186.9	-80.7	0.4	-80.8
CN(Cc1ccccc1)C1=CC(=[N+]2CCCCC2)CC(C)(C)C1	69.4*	-23.0	12.0	85.3*	-8.3	66.2*
Cc1noc(C)c1CSc1nc2ccccc2c(=O)n1-c1ccccc1	54.4*	-10.2	-5.6	19.7	0.4	45.1
Cc1cc(NC(=O)CSc2nc(C(C)(C)C)nc3ccccc23)no1	56.6*	·	-61.6	1.5	-2.8	19.8
COc1ccccc1C(=O)N1CCN(c2cccc(C(F)(F)F)c2)CC1	65.7*	6.6	-49.1	7.2	-0.4	29.2
CC(C)c1ccc(/C=N/NC(=O)c2ccccc2Cl)cc1	51.8*	·	-104.0	-46.6	4.2	9.9
CC(C)C#Cc1ccc2c(c1)O[C@@H](CN(C)S(=O)(=O)c1cn(C)cn1)[C@H](C)CN([C@H](C)CO)S2(=O)=O	·	6.9	·	·	·	·
S=C(c1ccc(-c2cccc(Cl)c2)o1)N1CCOCC1	-95.1	?	-180.3	-50.2	7.2	·
Cc1cc(-c2ccc3c(c2)COc2c4ccccc4nn2-3)on1	-178.9	5.7	-178.2	-120.7	6.6	-72.2
Cc1ccc2nc(-c3ccc(NC(=S)NC(=O)C(C)C)cc3)sc2c1	-103.4	38.6	-223.9	·	6.5	·
CSc1nc(Oc2ccc3ccccc3c2)c2sccc2n1	63.9*	-7.0	-34.3	-16.0	-1.1	30.7
Cc1ccc(C(=O)CSc2nnc3ccccn23)c(C)c1	-157.6	·	-130.7	-106.2	2.0	-83.2
CN1C(=O)c2cc(NC(=O)C3CCCC3)ccc2OC[C@H]2O[C@@H](CC(=O)NCC(F)(F)F)CC[C@H]21	·	-6.0	·	·	·	·
c1ccc(-c2cccc(-c3ccccn3)n2)nc1	92.0*	·	-5.4	85.2*	·	82.6*
O=C(C[C@H]1CC[C@@H]2[C@H](COC[C@@H](O)CN2C(=O)c2ccncc2)O1)NC1Cc2ccccc2C1	·	6.2	·	·	·	·
Cc1ccccc1S(=O)(=O)N1C[C@@H](O)COC[C@@H]2O[C@@H](CC(=O)N3CCCCC3)CC[C@H]21	·	-4.0	·	·	·	·
CC(C)NC(=O)Nc1ccc2c(c1)C(=O)N([C@@H](C)CO)C[C@H](C)[C@@H](CN(C)S(C)(=O)=O)OCCCC[C@@H](C)O2	·	-2.4	·	·	·	·
Cc1cn2c(-c3cccnc3)nnc2s1	-8.8	-6.1	8.3	2.3	0.2	·
C[C@H]1CN([C@@H](C)CO)C(=O)c2cccc(NS(=O)(=O)c3ccc(F)cc3)c2O[C@@H]1CN(C)Cc1ccc(C(F)(F)F)cc1	·	-8.8	·	·	·	·
C(=N\N(c1ccccc1)c1ccccc1)/c1ccc2c(c1)OCO2	15.1	·	13.2	-4.6	-2.0	·
CCOC(=O)c1c(-c2ccc(-c3ccccc3)cc2)csc1NC(=O)CNCCN(C)C	51.6*	-17.9	-0.6	-14.0	5.7	9.8
SMILES	Jurkat NFkB inh	esBAF inh	697 NFkB inh	Gli-Sufu antag	SMARCA2 act	Jurkat NFkB conf
COc1ccc(N2CCc3c(C)nc4c(OC)cccc4c32)cc1	63.6*	·	-124.5	8.3	4.5	30.6
O=C(C[n+]1cc(-c2ccccc2)n2c1CCCCC2)c1ccc(Br)cc1	9.7	·	7.3	30.6	-6.7	·
CCCc1cc(-c2ccc3c(c2)COc2c4ccccc4nn2-3)on1	-200.9	-8.0	-238.1	-53.9	6.1	-93.7
NC(=O)c1ccccc1N/C=C/C(=O)c1ccco1	-58.8	33.7	-50.3	7.5	3.5	·
Fc1ccc(-c2csc(N3CCOCC3)n2)cc1	-30.8	·	-45.9	30.1	2.6	·
Cc1ccc(NC(=O)c2cccc(OCc3c(C)noc3C)c2)c(C)c1	3.3	7.0	-3.5	-0.7	-2.9	·
C[C@@H]1CCCCO[C@@H](CN(C)Cc2ccccc2)[C@@H](C)CN([C@H](C)CO)C(=O)c2cc(NS(C)(=O)=O)ccc2O1	·	-3.1	·	·	·	·
CCc1ccc(N(C(=O)c2ccco2)C(C(=O)NC2CCCC2)c2cccnc2)cc1 (stereo not given)	-23.8	11.6	1.2	-3.5	-3.2	·
CO[C@@H]1CN(C)C(=O)c2cc(NC(=O)c3ccccc3)ccc2OC[C@@H](C)NC[C@H]1C	·	4.9	·	·	·	·
Cc1ccc2c(c1)N(C(=O)CSc1nncn1C)C(C)(C)c1ssc(=S)c1-2	53.2*	-2.7	-0.6	5.7	-0.3	-30.6
CC(C)(C)c1nnc(NC(=O)Nc2ccc(Cl)cc2)s1	-89.5	·	-119.8	-33.2	1.4	·
O=C(Nc1ccccc1)N1CC=C(c2ccccc2)CC1	-119.9	·	-152.7	·	·	·
CCOc1ccccc1C(=O)N1CCN(c2cccc(Cl)c2)CC1	81.0*	-3.3	-80.7	58.7*	1.3	41.5
CNC[C@@H]1OCCCC[C@H](C)Oc2ccc(NC(=O)Nc3ccc(OC)cc3)cc2C(=O)N([C@H](C)CO)C[C@H]1C	·	-4.9	·	·	·	·
O=C(Nc1nc(-c2ccccc2)cs1)c1ccc(N2CCOCC2)c([N+](=O)[O-])c1	52.2*	·	11.9	45.4	·	57.1*
CCC(=O)N1C[C@@H](O)COC[C@H]2O[C@@H](CC(=O)N3CCCCC3)CC[C@@H]21	·	1.2	·	·	·	·
Cc1cc(NC(=O)CCC(=O)N(c2ccccc2)C(C(=O)NC(C)(C)C)c2ccccc2Cl)no1 (stereo not given)	4.7	4.1	3.5	14.6	-2.0	·
C[C@H](CO)N1C[C@H](C)[C@H](CN(C)C(=O)c2ccccc2)Oc2ncc(C3=CCCC3)cc2C1=O	·	0.1	·	·	·	·
COc1ccccc1CNC(=O)C[C@@H]1CC[C@H]2[C@@H](COC[C@@H](O)CN2C(=O)Nc2ccc(Cl)cc2)O1	·	25.8	·	·	·	·
O=C(CNc1cccc2ccccc12)N/N=C/c1ccc[nH]1	59.3*	2.9	8.5	25.5	2.4	-3.2
O=C(c1ccccc1)N1CCN(C2CCCCCC2)CC1	-24.0	-0.8	13.8	5.9	0.5	·
COc1ccc(C(=O)C2CCN(C(=O)c3ccc(C)cc3)CC2)cc1	8.0	5.5	-3.3	6.4	-4.0	·
Cc1noc(C)c1COc1ccc(C(=O)NNC(=O)c2ccccc2)cc1	63.4*	-2.2	-33.4	-7.7	-3.0	30.2
Cc1ccc(CN2CCN(Cc3ccc(-n4cccn4)cc3)CC2CCO)cc1 (stereo not given)	4.1	0.8	1.3	26.2	2.3	·
C[C@@H]1CCCCO[C@H](CN(C)Cc2ccccc2)[C@@H](C)CN([C@@H](C)CO)C(=O)c2cc(NS(=O)(=O)c3ccc(F)cc3)ccc2O1	·	3.3	·	·	·	·

Bioassay records deposited in PubChem BioAssay by several laboratories.
